SMILES strings stand for the structures. Calls of active or inactive are those of the source.

Results on five compounds are retold here after PubChem BioAssay.

The nature of test [1]: small molecules captured by biotinylated probe aFSTL3 – biochemical, small-molecule microarray, fluorescence 635/667, stem cell growth factor project, primary screen (AID 1064).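 Note: measures binding of the biotinylated anti-FSTL3 antibody to printed compounds.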 To be noted: higher = more signal.
Test [2] in a line: binders from COS7 lysate, DM2A8 probe, primary screen, torsin A project, cell lysate, small-molecule microarray, fluorescence 635/667 (AID 1065). To be noted: higher = more signal, COS7 lysate expressing mutant human TOR1A.
Test [3] is described as follows: small molecules captured by biotinylated probe aFGF2 – biochemical, small-molecule microarray, fluorescence 635/667, stem cell growth factor project, primary screen (AID 1067).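 Note: measures binding of biotinylated aFGF2 protein to printed compounds on slides; z-score merges feature fluorescence and signal-to-noise across triplicate slides.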 The following applies: higher = more signal.
Test [4] can be described thus: small molecules captured by biotinylated probe aFGF10 – biochemical, small-molecule microarray, fluorescence 635/667, stem cell growth factor project, primary screen (AID 1071).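 Note: score merges 667 nm spot intensity and signal to noise from triplicate slides.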 To be noted: higher = more signal.
The target of test [5] is Neurogenic locus notch homolog protein 2 (Homo sapiens) (UniProt Q04721). The test can be described thus: small molecules binding Notch2 protein – biochemical, small-molecule microarray, 635 nm fluorescence, stem cell growth factors, primary screen (AID 1073). To be noted: higher = more signal.
Neurogenic locus notch homolog protein 2 (Homo sapiens), sequence (Q04721 whole entry, looked up, canonical isoform): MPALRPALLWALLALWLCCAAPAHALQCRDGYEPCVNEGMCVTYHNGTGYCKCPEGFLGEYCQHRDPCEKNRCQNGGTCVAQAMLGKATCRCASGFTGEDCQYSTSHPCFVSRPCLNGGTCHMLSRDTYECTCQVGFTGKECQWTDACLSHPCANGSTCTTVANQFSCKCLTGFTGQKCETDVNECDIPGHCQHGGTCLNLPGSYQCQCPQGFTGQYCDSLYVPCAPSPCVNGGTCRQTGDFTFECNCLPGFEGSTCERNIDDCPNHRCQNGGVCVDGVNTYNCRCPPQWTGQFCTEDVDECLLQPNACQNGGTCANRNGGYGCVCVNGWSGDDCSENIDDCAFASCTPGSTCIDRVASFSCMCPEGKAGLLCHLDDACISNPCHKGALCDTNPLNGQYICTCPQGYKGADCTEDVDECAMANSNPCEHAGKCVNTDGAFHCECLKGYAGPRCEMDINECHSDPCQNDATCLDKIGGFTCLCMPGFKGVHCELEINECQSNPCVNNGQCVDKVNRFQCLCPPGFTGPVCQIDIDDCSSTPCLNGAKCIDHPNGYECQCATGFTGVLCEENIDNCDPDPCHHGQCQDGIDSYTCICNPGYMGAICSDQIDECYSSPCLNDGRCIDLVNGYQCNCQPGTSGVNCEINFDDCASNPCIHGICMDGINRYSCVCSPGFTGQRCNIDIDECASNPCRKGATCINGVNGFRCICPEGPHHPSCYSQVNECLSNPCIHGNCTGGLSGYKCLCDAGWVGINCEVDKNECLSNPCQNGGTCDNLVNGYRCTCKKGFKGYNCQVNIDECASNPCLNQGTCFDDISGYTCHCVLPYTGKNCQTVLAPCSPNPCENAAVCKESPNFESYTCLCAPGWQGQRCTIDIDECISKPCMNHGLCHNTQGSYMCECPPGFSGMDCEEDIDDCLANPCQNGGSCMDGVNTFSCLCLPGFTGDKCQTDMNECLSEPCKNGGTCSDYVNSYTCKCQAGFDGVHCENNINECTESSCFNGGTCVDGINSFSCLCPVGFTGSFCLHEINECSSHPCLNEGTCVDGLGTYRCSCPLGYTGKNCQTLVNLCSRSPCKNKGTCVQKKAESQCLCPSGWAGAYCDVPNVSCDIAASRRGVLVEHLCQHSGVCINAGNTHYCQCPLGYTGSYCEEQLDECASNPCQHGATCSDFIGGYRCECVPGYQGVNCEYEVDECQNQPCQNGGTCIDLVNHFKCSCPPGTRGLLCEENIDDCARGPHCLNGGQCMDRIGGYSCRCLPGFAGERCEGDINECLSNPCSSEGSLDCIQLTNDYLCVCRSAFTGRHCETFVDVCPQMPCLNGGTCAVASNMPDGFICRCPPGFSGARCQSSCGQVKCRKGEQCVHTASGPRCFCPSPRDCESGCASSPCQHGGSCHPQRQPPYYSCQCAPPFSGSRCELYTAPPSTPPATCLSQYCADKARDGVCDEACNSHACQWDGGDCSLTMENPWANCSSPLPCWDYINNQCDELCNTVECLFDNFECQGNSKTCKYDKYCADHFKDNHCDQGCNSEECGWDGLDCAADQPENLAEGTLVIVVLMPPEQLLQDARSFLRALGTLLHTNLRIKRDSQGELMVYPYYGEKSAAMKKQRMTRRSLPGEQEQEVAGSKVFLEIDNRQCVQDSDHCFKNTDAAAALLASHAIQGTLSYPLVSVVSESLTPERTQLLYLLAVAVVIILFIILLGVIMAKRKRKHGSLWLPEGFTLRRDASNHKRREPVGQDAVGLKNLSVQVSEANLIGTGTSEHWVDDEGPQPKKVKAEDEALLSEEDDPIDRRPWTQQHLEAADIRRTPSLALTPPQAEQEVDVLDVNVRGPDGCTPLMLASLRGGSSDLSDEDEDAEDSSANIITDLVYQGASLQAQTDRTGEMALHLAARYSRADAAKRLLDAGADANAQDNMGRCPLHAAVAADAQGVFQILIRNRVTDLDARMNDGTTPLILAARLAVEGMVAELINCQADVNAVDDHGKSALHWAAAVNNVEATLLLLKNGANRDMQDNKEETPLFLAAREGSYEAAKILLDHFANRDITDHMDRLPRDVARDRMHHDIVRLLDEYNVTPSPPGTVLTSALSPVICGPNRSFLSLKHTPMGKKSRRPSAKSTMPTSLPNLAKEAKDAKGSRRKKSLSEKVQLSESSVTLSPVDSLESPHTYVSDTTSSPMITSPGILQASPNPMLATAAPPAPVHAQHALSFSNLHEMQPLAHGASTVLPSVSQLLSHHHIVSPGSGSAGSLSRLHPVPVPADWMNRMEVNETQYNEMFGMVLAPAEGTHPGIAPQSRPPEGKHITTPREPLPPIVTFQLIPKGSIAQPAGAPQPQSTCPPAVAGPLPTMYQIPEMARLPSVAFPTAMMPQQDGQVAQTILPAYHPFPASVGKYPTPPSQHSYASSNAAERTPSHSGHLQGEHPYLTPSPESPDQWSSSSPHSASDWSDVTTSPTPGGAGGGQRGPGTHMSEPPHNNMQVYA
Test [6] concerns the target Pro-neuregulin-1, membrane-bound isoform (Homo sapiens) (UniProt Q02297). The test can be described thus: small molecules binding neuregulin-1 protein – biochemical, small-molecule microarray, fluorescence 635/667, psychiatric disease protein project, primary screen (AID 1075).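 Note: score combines 667 nm spot fluorescence with signal to noise.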 The following applies: NRG1 binding, 635 nm fluorescence, higher = more signal.
Test [7] deals with Neuregulin-1 EGF-like domain. The test can be described thus: small molecules binding NRG1 EGF domain – biochemical, small-molecule microarray, 635 nm fluorescence, primary screen (AID 1081).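 Note: binding of the protein to compounds printed on small-molecule microarray slides.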 The following applies: higher = more signal.
Test [8] can be described thus: FRG1 expression reporter modulators in myotubes – cell-based, C2C12 myotubes, firefly/Renilla luciferase, luminescence, FRG1 inhibition for FSHD, primary screen (AID 1084). The following applies: FRG1 promoter luciferase, higher = more signal, called active from +8 up or from −8 down.
A short description of test [9]: small molecules captured by biotinylated probe aFST – biochemical, small-molecule microarray, fluorescence 635/667, stem cell growth factor project, primary screen (AID 1086).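 Note: score merges 667 nm fluorescence with signal-to-noise of each printed compound spot.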 The following applies: higher = more signal.
A short description of test [10]: binders of probe aHhip on microarray, primary screen, stem cell growth factor project, biochemical, small-molecule microarray, fluorescence 635/667 (AID 1087).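 Note: score merges spot fluorescence at 667nm with spot signal to noise ratio.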 The following applies: higher = more signal.
The subject of test [11] is PRMT1 (protein arginine N-methyltransferase 1). Kind of test: small molecules binding arginine methyltransferase PRMT1 – biochemical, small-molecule microarray, 635 nm fluorescence, primary screen (AID 1088).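 Note: binding of Prmt1 protein to compounds spotted on small-molecule microarray slides.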 The following applies: higher = more signal.
Test [12] in a line: growth effects on S. cerevisiae YJM789 – YJM789 clinical isolate, OD600, 24 h, basal, primary screen (AID 1089).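 Note: growth of clinical yeast isolate S. cerevisiae YJM 789 seeded 1000 cells per well; test concentration not given here.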 To be noted: higher = more signal, called active from +8 up or from −8 down.
A short description of test [13]: S. pombe growth modifiers, basal conditions – strain 972, OD600, 24 h, no modulator, primary screen (AID 1090).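 Note: basal condition with compound alone and no growth modifier present; test concentration not given here.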 To be noted: S. pombe 972 growth, higher = more signal, called active from +8 up or from −8 down.
A short description of test [14]: budding yeast growth modifiers under rapamycin – strain BY4716, OD600, 96 h, primary screen (AID 1091). Note: test concentration not given here. The following applies: S. cerevisiae BY4716 + rapamycin, higher = more signal, called active from +8 up or from −8 down.
Test [15] has as its target Torsin-1A-interacting protein 2 (Homo sapiens) (UniProt Q8NFQ8). Kind of test: small molecules binding lysate-expressed LULL1 – cell lysate, human LULL1 lysate, 635/667 nm fluorescence, primary screen (AID 1092).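 Note: probe is lysate of COS7 cells overexpressing human LULL1; score merges per-feature 667 nm fluorescence with signal-to-noise.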 To be noted: small-molecule microarray, hLULL1 lysate binding, 635 nm fluorescence; higher = more signal.
A short description of test [16]: optical density change of DRC41 E. coli – strain DRC41, OD650, 24 h, E. coli filamentation project, primary screen (AID 1093).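 Note: MC1000 strain lacking acrAB efflux and sulA so SOS filamentation is blocked; test concentration not given here.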 The following applies: E. coli DRC41 growth, higher = more signal, called active from +8 up or from −8 down.
Test [17] can be described thus: probe aLefty2 binding to arrayed compounds – biochemical, biotinylated probe, 635/667 nm fluorescence, primary screen (AID 1094).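 Note: score merges spot fluorescence near 667 nm with spot signal-to-noise ratio.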 To be noted: small-molecule microarray, higher = more signal.
Test [18] concerns Noggin (protein binding on small-molecule microarray). Kind of test: small molecules binding Noggin protein – biochemical, 635/667 nm fluorescence, primary screen (AID 1095).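 Note: score merges 667 nm feature fluorescence with signal to noise over triplicate slides.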 To be noted: 635 nm fluorescence, higher = more signal.
Test [19] concerns the target Neurogenic locus notch homolog protein 3 (Homo sapiens) (UniProt Q9UM47). The test can be described thus: small molecules binding NOTCH3 protein – biochemical, 635/667 nm fluorescence, primary screen (AID 1096). To be noted: small-molecule microarray, 635 nm fluorescence, higher = more signal.
The nature of test [20]: probe aEGFR binding to arrayed compounds – biochemical, biotinylated probe, 635/667 nm fluorescence, primary screen (AID 1097).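 Note: probe is a biotinylated anti-EGFR antibody binding compounds printed on slides; score combines fluorescence near 667 nm and signal to noise of each spot.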 To be noted: small-molecule microarray, higher = more signal.

Torsin-1A-interacting protein 2 (Homo sapiens), sequence (Q8NFQ8 whole entry, looked up): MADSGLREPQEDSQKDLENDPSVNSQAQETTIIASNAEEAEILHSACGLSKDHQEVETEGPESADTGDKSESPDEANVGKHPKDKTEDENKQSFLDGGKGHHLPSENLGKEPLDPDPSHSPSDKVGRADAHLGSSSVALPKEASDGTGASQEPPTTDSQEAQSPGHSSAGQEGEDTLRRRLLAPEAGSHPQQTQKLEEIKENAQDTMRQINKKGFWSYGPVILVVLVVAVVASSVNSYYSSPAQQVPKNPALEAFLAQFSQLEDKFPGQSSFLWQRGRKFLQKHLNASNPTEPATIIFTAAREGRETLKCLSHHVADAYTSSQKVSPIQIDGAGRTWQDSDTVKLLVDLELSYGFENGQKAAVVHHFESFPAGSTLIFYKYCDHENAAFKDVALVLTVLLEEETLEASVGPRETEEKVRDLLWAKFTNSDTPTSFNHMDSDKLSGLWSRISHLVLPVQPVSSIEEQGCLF
Pro-neuregulin-1, membrane-bound isoform (Homo sapiens), sequence (Q02297 whole entry, looked up, the tested form may be a part, canonical isoform): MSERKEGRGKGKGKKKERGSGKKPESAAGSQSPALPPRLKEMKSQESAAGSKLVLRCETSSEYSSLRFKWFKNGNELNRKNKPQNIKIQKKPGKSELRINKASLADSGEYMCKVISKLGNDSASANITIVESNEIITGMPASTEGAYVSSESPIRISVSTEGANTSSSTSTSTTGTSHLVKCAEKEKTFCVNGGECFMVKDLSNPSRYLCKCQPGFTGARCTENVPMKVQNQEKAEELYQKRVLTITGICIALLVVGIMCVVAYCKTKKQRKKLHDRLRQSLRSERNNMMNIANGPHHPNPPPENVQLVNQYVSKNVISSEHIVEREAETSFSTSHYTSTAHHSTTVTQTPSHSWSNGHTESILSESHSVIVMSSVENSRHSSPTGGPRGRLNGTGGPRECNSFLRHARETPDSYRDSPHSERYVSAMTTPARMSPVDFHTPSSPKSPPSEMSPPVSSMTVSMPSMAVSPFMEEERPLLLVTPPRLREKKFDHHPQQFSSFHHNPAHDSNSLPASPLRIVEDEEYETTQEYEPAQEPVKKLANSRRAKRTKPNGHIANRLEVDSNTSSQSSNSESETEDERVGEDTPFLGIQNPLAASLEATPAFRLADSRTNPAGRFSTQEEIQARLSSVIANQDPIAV

In the case of `CC(=O)NCCCC[C@@H]1NC(=O)[C@@H]2C[C@H](C(=O)NCCCC[N+](C)(C)C)[C@H](c3ccc(O)cc3)N2C1=O`, the composite z-score was -0.235 in test [1]; 1.74 in [2]; 0.0056 in test [3]; 0.88 in test [4]; -0.188 in test [5]; 1.21 in test [6]. For the same compound, the composite z-score was 1.19 in test [7]; 0.177 in test [9]; 0.224 in test [10]; 1.54 in test [11]; 1.46 in test [15]; -0.0774 in [17]. In addition, the composite z-score in test [18] was 1.36; in test [19], 1.09; in test [20] it was -0.0131. Besides, the z-score in test [8] was 1.32 (inactive); in test [12], 0.305 (inactive); in [13] it was -0.266 (inactive); in test [14] it was -1.29 (inactive); in test [16] it was 0.0855 (inactive).

`O=C1N(Cc2ccccc2)c2ccccc2[C@@H]2OC(c3ccc(OCCCO)cc3)=N[C@]12Cc1ccccc1`: the composite z-score was 0.677 in test [1]; -0.603 in [2]; 0.06 in test [3]; 0.569 in [4]; 0.848 in test [5]; -0.329 in test [6]. The composite z-score was 1.19 in test [7]; 0.191 in [9]; 0.113 in test [10]; 1.38 in test [11]; 2.93 in test [15]; 0.0759 in test [17]. Moreover, the composite z-score in test [18] was 0.307; in test [19], 0.804; in [20], -0.0391. For the same compound, the z-score in test [8] was -2.82 (inactive); in [12], -0.548 (inactive); in test [13], -1.14 (inactive); in [14], 4.88 (inactive); in test [16], 0.8 (inactive).

Regarding `C[N+](C)(C)CCCCCCNC(=O)[C@H]1C[C@H]2C(=O)N[C@@H](Cc3ccccc3)C(=O)N2[C@H]1c1ccc(O)cc1`, the composite z-score in [1] was 0.18; in test [2], 0.375; in test [3], -0.0853; in test [4], 0.316; in test [5] it was 0.224; in [6], 0.736. In addition, the composite z-score in test [7] was 1.21; in test [9], -0.0859; in test [10], 0.0373; in test [11], 1.53; in test [15], 2.56; in test [17] it was -0.0769. Besides, the composite z-score in test [18] is 1.18; in test [19], 0.98; in [20], -0.136. The z-score is 2.26 (inactive) in [8]; -0.327 (inactive) in [12]; 0.162 (inactive) in [13]; 0.0818 (inactive) in test [14]; 0.441 (inactive) in test [16].

On to `COCCOC(=O)N1C(=O)[C@@]2(c3cc(C#CCNC(N)=O)ccc31)[C@H](C(=O)N1CCc3cc(OC)c(OC)cc3C1)[C@H]1C(=O)O[C@H](c3ccccc3)[C@H](c3ccccc3)N1[C@@H]2c1ccccc1OCCO`, for which the composite z-score is -0.178 in test [1]; 1.05 in [2]; -0.0908 in [3]; 0.371 in [4]; 0.749 in test [5]; 0.202 in test [6]. In addition, the composite z-score in test [7] is 0.869; in test [9], 0.31; in [10] it was -0.191; in [11], 1.37; in test [15] it was 2.14; in [17], 0.0253. Also, the composite z-score in test [18] was 1.36; in test [19], 1.11; in test [20], -0.0734. The z-score is -0.902 (inactive) in test [8]; -0.959 (inactive) in test [12]; 0.319 (inactive) in test [13]; 3.2 (inactive) in [14]; 1.16 (inactive) in test [16].

Take `C=C(COC)/C(=C/C[C@H](OC(C)=O)c1ccc(OCCO)cc1)c1cc(C(=O)OC)ccc1OC`: the composite z-score in test [1] was -0.391; in [2] it was 1.91; in test [3], -0.1; in test [4], 1.03; in [5] it was 0.277; in [6], 0.697. Besides, the composite z-score in test [7] is 1.24; in test [9] it was 0.0308; in test [10] it was -0.476; in test [11], 1.53; in [15], 0.914; in [17], -0.119. Moreover, the composite z-score is 1.68 in test [18], 0.794 in test [19] and -0.126 in test [20]. The z-score in test [8] is -0.658 (inactive); in [12], 0.092 (inactive); in test [13], -1.08 (inactive); in test [14], -0.656 (inactive); in [16], 1.23 (inactive).
